This passage reports TetR repression strength results from a collection of fitness landscapes (doi:10.1038/s41467-024-54723-y).

Whole data set: some 18,000 sequences, median “TetR repression strength (sort-seq, GFP reporter)” near 0.23, cut for the highest 2% near 0.68. The sample as a whole holds a higher share of the highest values than the screen did.

Chain of TetR (class B, Tn10) (P04483 whole entry): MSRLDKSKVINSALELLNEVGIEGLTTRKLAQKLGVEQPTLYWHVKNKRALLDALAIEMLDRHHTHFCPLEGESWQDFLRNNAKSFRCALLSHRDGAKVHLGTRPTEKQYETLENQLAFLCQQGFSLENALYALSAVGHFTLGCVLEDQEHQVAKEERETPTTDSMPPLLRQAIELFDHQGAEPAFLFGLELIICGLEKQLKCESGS

The experiment addresses TetR (class B, Tn10) (UniProt P04483). Put plainly: TetR repression strength (sort-seq, GFP reporter) (relative to tetO2 = 1); higher = stronger repression. The following applies: E. coli. The gist of the method:
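E. coli SIG10-MAX carried a low-copy plasmid library with eight randomized operator positions between a constitutive promoter and sfGFP, with TetR constitutively expressed. Cells grew 5 h at 37 °C in LB with 50 µg/mL chloramphenicol, then 10^6 cells were FACS-sorted into 13 fluorescence bins, each Illumina-sequenced. Repression strength is the top bin index plus one minus the read-weighted mean bin, divided by the wild-type operator value. Three independent transformations; variants with ≥30 reads in all replicates and CV ≤0.5 were averaged.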
Regarding TCCCCAGTAGTTTGCGAGA, the TetR repression strength was 0.202. Next, TCCCAGTAAGTATCGGAGA: 0.221. The result for TCCCGCTTAGTCCTCGAGA reads 0.44. The sequence TCCCTCCGAGTGCAGGAGA registered a TetR repression strength of 0.492. With TCCCGAGCAGTGATGGAGA, the TetR repression strength was found to be 0.371. Next, TCCCTAAGAGTAAAAGAGA: 0.839. On to TCCCTTTCAGTAGCGGAGA, for which the TetR repression strength is 0.798. On to TCCCTTGCAGTCAATGAGA, for which the TetR repression strength was 0.251.

In turn, TCCCTTGTAGTCTTGGAGA displayed a TetR repression strength of 0.287. TCCCAGTGAGTGCGCGAGA came in with a TetR repression strength of 0.286. Next, TCCCGATGAGTTAGCGAGA: 0.201; TCCCGTTCAGTGCTCGAGA: 0.442. As for TCCCTAAAAGTGTAGGAGA, the TetR repression strength amounted to 0.131. The result for TCCCCCCGAGTAAGTGAGA reads 0.278; that for TCCCGATAAGTGAGTGAGA, 0.375. The result for TCCCTTTAAGTGCGCGAGA reads 0.764; that for TCCCTTTCAGTTATAGAGA, 0.649; that for TCCCTATCAGTGATAGAGA, 1.

With TCCCTCATAGTAAGAGAGA, the TetR repression strength is 0.291. In the case of TCCCCAACAGTGTTGGAGA, the TetR repression strength stood at 0.292. Next, TCCCCAGTAGTAGTGGAGA: 0.246; TCCCTCCTAGTGCGAGAGA: 0.151. For TCCCGCTGAGTCGGCGAGA, the TetR repression strength amounted to 0.15.

For TCCCGCGGAGTGACGGAGA, the TetR repression strength worked out at 0.38. The sequence TCCCAGCTAGTGAGTGAGA yielded a TetR repression strength of 0.716. Regarding TCCCTATCAGTTACAGAGA, the TetR repression strength worked out at 0.707. In the case of TCCCGCTGAGTGATAGAGA, the TetR repression strength was 0.483. Take TCCCGACCAGTATGCGAGA: the TetR repression strength came out at 0.0346. Next, TCCCCTGGAGTCGTGGAGA: 0.258. With TCCCGTGTAGTGTTAGAGA, the TetR repression strength came out at 0.24. In turn, TCCCTAGCAGTGATCGAGA displayed a TetR repression strength of 0.659. TCCCTATGAGTTTGAGAGA displayed a TetR repression strength of 0.33. Next, TCCCATTCAGTTATAGAGA: 0.596. Next, TCCCTTTGAGTGCATGAGA: 0.403; TCCCTCATAGTATGTGAGA: 0.257; TCCCGGCCAGTTCGTGAGA: 0.197. The result for TCCCAACCAGTAATGGAGA reads 0.713; that for TCCCGGGCAGTCTGGGAGA, 1.2; that for TCCCAGCTAGTGAACGAGA, 0.379.

Regarding TCCCATGCAGTTGGGGAGA, the TetR repression strength stood at 0.216. With TCCCTGAAAGTCTGCGAGA, the TetR repression strength was determined as 0.134.

TCCCATCTAGTGAGTGAGA displayed a TetR repression strength of 0.316. TCCCAGTGAGTCCATGAGA registered a TetR repression strength of 0.163.

Turning to TCCCTATCAGTAATAGAGA, the TetR repression strength was found to be 0.878.

For TCCCTATCAGTGCGAGAGA, the TetR repression strength is 0.452. The result for TCCCCATTAGTAGTCGAGA reads 1.01. Next, TCCCGTCGAGTGCCGGAGA: 0.363; TCCCCTAGAGTTGAGGAGA: 0.239; TCCCGGGTAGTTCGAGAGA: 0.289. Next, TCCCAGGGAGTACTCGAGA: 0.275; TCCCGTACAGTTCATGAGA: 1.18; TCCCGGTGAGTGCGAGAGA: 0.189.

As to TCCCATAAAGTGCTCGAGA, the TetR repression strength is 0.225. For TCCCTTAAAGTGCGCGAGA, the TetR repression strength turned out to be 0.292. Next, TCCCCTATAGTGGTGGAGA: 0.201; TCCCTTGTAGTCGGGGAGA: 0.938; TCCCGGGCAGTGCCTGAGA: 0.283. Next, TCCCTTCCAGTCATTGAGA: 0.225.

As to TCCCCTGTAGTAGGGGAGA, the TetR repression strength was determined as 0.261.

For the sequence TCCCTGCAAGTCTAGGAGA, the TetR repression strength turned out to be 0.171. The result for TCCCACGCAGTGGGGGAGA reads 0.188; that for TCCCGGGTAGTGACGGAGA, 0.181. Next, TCCCTCTCAGTACTAGAGA: 0.283; TCCCTGTCAGTATAGGAGA: 0.0605. Next, TCCCGCGCAGTGACCGAGA: 0.219.

In turn, TCCCAATAAGTGTGCGAGA returned a TetR repression strength of 0.242. Next, TCCCCATAAGTACAAGAGA: 0.446; TCCCGCGAAGTTGTTGAGA: 0.112.

Sequence TCCCCTGGAGTTGGGGAGA gave a TetR repression strength of 1.09. Next, TCCCTACCAGTCGCGGAGA: 0.967; TCCCGGGGAGTGTCCGAGA: 0.125; TCCCGTTCAGTTGCTGAGA: 0.512. Next, TCCCGATTAGTAGGGGAGA: 0.844; TCCCGGGGAGTTAATGAGA: 0.944; TCCCTGTGAGTGAGAGAGA: 0.407.

For the sequence TCCCTGCGAGTGGTGGAGA, the TetR repression strength was determined as 0.112. Next, TCCCAAATAGTGGGAGAGA: 0.214. The result for TCCCTATCAGTGTCTGAGA reads 0.556; that for TCCCAATGAGTTCAGGAGA, 0.243. With TCCCGCGTAGTAGGGGAGA, the TetR repression strength is 0.425. With TCCCAATCAGTGAAAGAGA, the TetR repression strength was determined as 0.686. As to TCCCTATTAGTGATAGAGA, the TetR repression strength stood at 0.878. For TCCCACCCAGTGGTAGAGA, the TetR repression strength was determined as 0.357.

On to TCCCCCATAGTGCCAGAGA, for which the TetR repression strength was found to be 0.453. TCCCCCGGAGTTTATGAGA: the TetR repression strength worked out at 0.801. As to TCCCATCTAGTTGGAGAGA, the TetR repression strength stood at 0.371. The result for TCCCTGGCAGTTCATGAGA reads 0.199.

In turn, TCCCGAGAAGTCCATGAGA returned a TetR repression strength of 0.207.

On to TCCCCAAGAGTTTGGGAGA, for which the TetR repression strength was found to be 0.217. The result for TCCCTATCAGTGTAGGAGA reads 0.484; that for TCCCGAGGAGTGGCTGAGA, 0.0686.

The sequence TCCCGTCAAGTGCATGAGA gave a TetR repression strength of 0.315. TCCCTGATAGTGGGGGAGA showed a TetR repression strength of 0.0581. Sequence TCCCTTCCAGTTTCAGAGA returned a TetR repression strength of 0.819. Next, TCCCAGCGAGTAGAAGAGA: 0.334; TCCCTACCAGTGATTGAGA: 0.511; TCCCCTGCAGTGGGGGAGA: 0.225. Next, TCCCACTTAGTGCGAGAGA: 0.0746; TCCCGACGAGTAAGTGAGA: 0.0202; TCCCCTCCAGTGAAGGAGA: 0.572. The result for TCCCTGTGAGTGATAGAGA reads 0.456. Take TCCCGGGCAGTCTGAGAGA: the TetR repression strength was found to be 0.179. The sequence TCCCAGTGAGTGCTCGAGA displayed a TetR repression strength of 0.0229. In the case of TCCCGAGTAGTCACTGAGA, the TetR repression strength is 0.231.
